This is a sample that favours compounds with a hit; in the whole collection about 2.6% have one here.
Peg3 promoter = Peg3 promoter-driven luciferase inhibitors, primary screen, cell-based, HeLa, luciferase luminescence; HeLa PEG-Prom luciferase reporter, overnight; inhibition, % at 20 µM; actives 1.7% (n = 360,000);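 active = inhibition of at least 50% at 20 µM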
Shn3 3UTR inh = reduction of Shn3 3'UTR firefly luciferase signal, primary screen, Schnurri-3 inhibitor project, cell-based, Clone20 osteoblasts, set 2. Clone20 osteoblast Shn3 3'UTR firefly luciferase, 24 h. inhibition, % at 12.5 µM. actives 0.52% (n = 360,000);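 active = mean inhibition of at least 75% with every replicate also reaching 75%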;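 also: 0% = median of neutral control wells and 100% = pilot-screen positive control compound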
KKLEB cytotox = cytotoxicity in KKLEB CF airway cells, primary screen, cytotoxicity control for CF NF-kB inhibitor project, cell-based, uHTS, fluorescence assay plates; KKLEB CF airway cells viability, ATPlite luminescence, overnight; stronger effect = lower value; cells stimulated with P. aeruginosa culture filtrate; activity change (cytotoxicity), % at 5 µM; actives 0.36% (n = 360,000); AID 602141, 2011;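 active = corrected activity change at or below -50% at 5 µM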
HIF-2a inh = HIF-2a reporter inhibitors, primary screen, luminescence, 786-0 RCC cells; 786-0 RCC cells HIF-2a reporter, luciferase luminescence, overnight; inhibition, % at 18.8 µM; actives 0.72% (n = 360,000);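 active = inhibition of the luminescence signal of 40% or more relative to plate controls, in a single-dose primary screen at 18.75 µM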
CF NFkB inh = inhibitors of PAF-induced NF-kB signaling, primary screen, cell-based, GFP fluorescence, uHTS; KKLEB NF-kB-GFP reporter, GFP fluorescence overnight; inhibition, % at 5 µM; actives 0.86% (n = 360,000); AID 588850, 2011;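 active = at least 50% inhibition at 5 µM, scaled per plate between neutral and stimulator controls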;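 also: PAF is a Pseudomonas aeruginosa culture filtrate used as stimulus; plate controls were PAF-stimulated DMSO wells for no effect and unstimulated DMSO wells for full effect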
* marks the source's active call; other numbers are inactive results; ? = inconclusive; nt = no result shown; ! = not active in a repeat.

SMILES	Peg3 promoter	Shn3 3UTR inh	KKLEB cytotox	HIF-2a inh	CF NFkB inh
C[C@H](CO)N1C[C@H](C)[C@H](CN(C)C(=O)Nc2cccc(C(F)(F)F)c2)OCc2cnnn2CCCC1=O	12	-20	-5	5	-3
O=C(/C=C/Nc1ccc(Br)cc1F)c1ccco1	24	18	-65*	10	-4
C/C(=N\NC(=O)C(C)Oc1ccc([N+](=O)[O-])cc1)c1ccccn1 (stereo not drawn)	44	83*	-9	-17	1
NC(=O)N/N=C/c1ccc(N2CCOCC2)s1	52*	2	9	0	-18
Cc1ccc(NC(=O)N2CCc3ccccc32)cc1	-108	-7	-13	-96	-1
COc1ccc(-c2csc(NC(=O)c3ccccc3NS(=O)(=O)c3ccc(C)cc3)n2)cc1	55*	42	-52*	1	57*
CCC(=O)c1ccc(OCC(O)CN(C)C2CCCCC2)cc1 (stereo not drawn)	-11	-19	2	13	3
NC(N)=Nc1nc(-c2ccccc2)c2ccccc2n1	57*	37	13	27	-99
Cc1ccc(C(=O)Nc2cccc(C(=O)NCc3ccccc3)c2)o1	-1	4	6	-8	-2
O=C1CCc2cc(S(=O)(=O)NC3CCCCC3)ccc2N1	103*	0	-2	8	-13
CCC(=O)NC(c1ccc(Cl)cc1Cl)c1ccc2cccnc2c1O (stereo not drawn)	50	?	-8	-21	-44
CC(=O)c1c(C)[nH]c(C(=O)OCC(=O)Nc2ccc(Cl)cc2[N+](=O)[O-])c1C	3	92*	-9	11	6
COc1ccccc1C(=O)NCC1CCN(c2ccc(S(=O)(=O)N3CCOCC3)cc2)CC1	12	40	-2	-27	11
CC(=O)c1cccc(NC(=O)C(C)OC(=O)/C=C/c2cccs2)c1 (stereo not drawn)	13	1	-8	8	-18
C/C(=N\NC(=O)C1(C)CC1(Br)Br)c1cccc(NC(=O)c2ccc(C)o2)c1 (stereo not drawn)	62*	1	0	-60	7
CCn1cc(CN(C)S(=O)(=O)c2cccc([N+](=O)[O-])c2)cn1	6	-5	-4	1	7
Cc1cc(NS(=O)(=O)c2ccc(NC(=O)CCCOc3ccccc3C)cc2)nc(C)n1	12	7	2	7	1
CCn1c(=O)c(C(=O)Nc2ccccc2)c(O)c2ccccc21	-30	4	9	-20	-24
Oc1ccc(-c2n[nH]c(C(F)(F)F)c2-c2ccccc2)c(O)c1	12	87*	-20	12	6
Cc1cc(=O)n(-c2ccc(Cl)cc2)c(=O)[nH]1	-37	2	-5	-27	2
COc1ccc(Oc2ccc(/C=C/C(=O)c3cccc(OC)c3)cc2[N+](=O)[O-])cc1	114*	-5	1	34	-28
CC(=O)Nc1ccc(-c2cn3cc(C)ccc3n2)cc1	-188	-14	-5	-109	-2
CC1CN(c2nc(-c3ccc(Br)cc3)nnc2-c2ccccc2)CC(C)N1 (stereo not drawn)	62*	10	-10	-60	14
O=[N+]([O-])c1cc([N+](=O)[O-])c2cc3ccccc3nc2c1	92*	71	-2	15	84*
O=C1CN(C(=O)COC(=O)c2ccc(C(F)(F)F)cc2)c2ccccc2N1	-3	-3	5	-3	-6
SMILES	Peg3 promoter	Shn3 3UTR inh	KKLEB cytotox	HIF-2a inh	CF NFkB inh
Cc1oc2c(c1C(=O)c1ccccc1)C(=O)C(=O)c1ccccc1-2	108*	33	-23	88*	88*
Nc1ccc(-c2cc(-c3ccc(N)cc3)nc(-c3ccccc3)n2)cc1	21	6	0	-1	16
Cc1occc(=O)c1OC(=O)Nc1ccc(Cl)c(Cl)c1	-5	4	-65*	-94	77*
O=c1[nH]c(Nc2nc3ccccc3o2)nc2c1CCCC2	58*	80	21	-70	-22
COc1ccc(C[C@H]2CN3C(=NC[C@@H]3C(C)C)N2CCNC(=O)CCC2CCCCC2)cc1	50	66	-11	-19	10
CC(NS(=O)(=O)c1ccc(Cl)cc1)C(=O)N1CCOCC1 (stereo not drawn)	1	7	-9	-2	-4
O=C(N/N=C/c1cc(Br)ccc1O)c1ccncc1	31	81	-10	-1	21
CCOc1cc(/C=C/C(=O)c2ccc3c(c2)OCCO3)ccc1OCC(=O)N(C)C	63*	-7	-16	32	15
O=C(Nc1ccc(N2CCOCC2)c(Cl)c1)c1c(F)c(F)c(F)c(F)c1F	52*	18	-16	29	32
O=C(NCc1ccccc1)C1=C[C@H](C2CCCCC2)C[C@H](OCc2ccc(CO)cc2)O1	9	12	-53*	6	56*
CC(=O)Nc1ccc2sn(-c3ccccc3)c(=O)c2c1	-29	0	-1	-15	32
Cc1ccc(-c2nnc(SCc3ccc(C#N)cc3)n2Cc2ccco2)cc1	35	-27	-8	39	-27
COc1ccccc1C(=O)NC(=Nc1nc2ccccc2o1)NC(=O)c1ccccc1OC	86*!	6	0	-11	-56
CCOc1ccc(/C=C2\SC(=S)N(CCCC(=O)NCCCN3CCOCC3)C2=O)cc1	68*	71	-12	71*	5
O=[N+]([O-])c1cc(-c2nc(-c3ccncc3)no2)ccc1Cl	105*	-3	14	-23	-28
CC(=O)c1ccc(N(CC(=O)NCCc2ccccc2)C(=O)c2csnn2)cc1	-1	-11	4	-14	-4
CC1(C(=O)NS(=O)(=O)c2cccc(F)c2)CCN1C(=O)C1(c2ccc(Cl)cc2)CCC1 (stereo not drawn)	7	-2	2	10	-14
O=S(=O)(/C=C/c1ccccc1)Nc1ccc2c(c1)OCO2	8	-8	2	0	5
Cc1ccccc1NC(=O)Nc1nc(C(N)c2ccccc2)cs1 (stereo not drawn)	4	-3	1	-18	4
CC(C)(C)OC(=O)CNC(=O)c1[nH]cnc1C(=O)Nc1ccc(CNC(=O)OC(C)(C)C)cc1	66*	18	-14	5	43
N#Cc1ccc(NC(=O)Nc2ccc(Oc3ccc(NC(=O)Nc4ccc(C#N)cc4)cc3)cc2)cc1	57*	91*	15	-36	-11
COc1ccc(C(CCNCc2ccccc2)c2ccc(F)cc2)cc1 (stereo not drawn)	37	18	-8	1	-4
CC(C)NC(=O)N(C)C[C@@H]1Oc2c(NC(=O)Nc3ccccc3)cccc2C(=O)N([C@H](C)CO)C[C@H]1C	-3	3	-6	10	5
CN1C(=O)/C(=C/c2cc(N=Nc3ccccc3)ccc2O)SC1=S	16	18	-52*	-56	74*
COc1cccc(C(=O)NCCSc2c(C)[nH]c3ccccc23)c1OC	29	18	1	10	1

Screening results from PubChem.
